SMILES strings stand for the structures. Compounds without any hit were thinned out: in the full panel of roughly 79,000, 15% have a hit. A number with no mark means an inactive call. Activity calls are given as the source filed them. No stated cut-off is given here; in the data, active means growth inhibition above about 70%; inactive means the rest.

Assay [1] in a line: NCI Yeast Anticancer Drug Screen. Data for the rad50 strain (AID 155).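 Further: 0% = growth of vehicle-only cultures of the same strain.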 The settings on record: S. cerevisiae rad50 strain growth inhibition, active compounds read high. An outline of the steps:
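Inhibition values express reduced yeast growth in compound-treated cultures relative to vehicle-treated controls.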

The nature of assay [2]: NCI Yeast Anticancer Drug Screen. Data for the mec2-1 strain (AID 157). The settings on record: S. cerevisiae mec2-1 strain, active compounds read high. An outline of the steps:
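Test agents were screened against the mec2-1 yeast strain, with defined DNA repair or cell cycle alteration. Growth was scored as inhibition against vehicle-only controls.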

Assay [3] is described as follows: NCI Yeast Anticancer Drug Screen. Data for the sgs1 mgt1 strain (AID 161).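 Further: 0% = growth of cultures given vehicle only.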 The settings on record: S. cerevisiae sgs1 mgt1 strain, active compounds read high. Summed up: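 Test agents were incubated with a DNA-repair-mutant yeast strain. Growth was then read and compared against vehicle-treated controls.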
Assay [4] can be described thus: NCI Yeast Anticancer Drug Screen. Data for the cln2 rad14 strain (AID 165).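 Further: 0% = growth equal to vehicle treated cultures.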 As to conditions: S. cerevisiae cln2 rad14 strain, active compounds read high. An outline of the steps: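 Growth of compound-exposed yeast (cln2 rad14 genotype) measured and expressed as inhibition relative to vehicle.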
Assay [5] can be described thus: NCI Yeast Anticancer Drug Screen. Data for the bub3 strain (AID 167). As to conditions: S. cerevisiae bub3 mutant strain, active compounds read high. An outline of the steps:
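Steps: expose the mutant yeast strain to compound; grow alongside vehicle-treated cultures; measure growth; express inhibition against the vehicle cultures.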

Assay [6] in a line: NCI Yeast Anticancer Drug Screen. Data for the mlh1 rad18 strain (AID 175). The settings on record: S. cerevisiae mlh1 rad18 strain growth inhibition, active compounds read high. An outline of the steps: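 In this whole-cell yeast screen, a strain with altered DNA damage repair is challenged with compound, and its growth is measured against matched vehicle-treated controls.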
Setting [7] is: at 5.0 µM (retest, dose inferred, filed as 0.5).
Where [8] appears, read: at 50.0 µM (retest, dose inferred, filed as 5.0).

For `CCCCCC(C1SC(=S)NC1=O)C1SC(=S)NC1=O` (stereo not given), the growth inhibition was 1% in assay [1] (setting [7]); -3% in assay [1] (setting [8]); 96.8% (active) in assay [1] (at 50.0 µM); 2% in assay [2] (setting [7]); 1% in assay [2] (setting [8]); 93.2% (active) in assay [2] (at 50.0 µM). The growth inhibition in assay [3] (setting [7]) is 5%; in assay [3] (setting [8]), 6%; in assay [3] (at 50.0 µM) it was 95% (active); in assay [4] (setting [7]) it was -1%; in assay [4] (setting [8]), -1%; in assay [4] (at 50.0 µM), 83% (active). Also, the growth inhibition in assay [5] (setting [7]) is 0%; in assay [5] (setting [8]) it was 0%; in assay [5] (at 50.0 µM), 97.6% (active); in assay [6] (setting [7]), 0%; in assay [6] (setting [8]), 3%; in assay [6] (at 50.0 µM) it was 81.8% (active).

Take `O=C(CN1CCCCC1)CC(O)(C(F)(F)F)C(F)(F)F`: the growth inhibition in assay [1] (setting [7]) was 29%; in assay [1] (setting [8]) it was 39%; in assay [1] (at 50.0 µM), 5.85%; in assay [2] (setting [7]), 20%; in assay [2] (setting [8]), 33%; in assay [2] (at 50.0 µM), 8.45%. In addition, the growth inhibition is 10% in assay [3] (setting [7]); 20% in assay [3] (setting [8]); 6.25% in assay [3] (at 50.0 µM); 2% in assay [4] (setting [7]); 50% in assay [4] (setting [8]); 15.6% in assay [4] (at 50.0 µM). In addition, the growth inhibition in assay [5] (setting [7]) is 11%; in assay [5] (setting [8]), 23%; in assay [5] (at 50.0 µM), 7.5%; in assay [6] (setting [7]), 31%; in assay [6] (setting [8]), 34%; in assay [6] (at 50.0 µM) it was 77.3% (active).

In the case of `CCCC(=O)c1cc(O)c(O)c(CN(C)Cc2cc(Cl)cc(C)c2O)c1O`, the growth inhibition in assay [1] (setting [7]) is -8%; in assay [1] (setting [8]), 91% (active); in assay [1] (at 50.0 µM) it was 55%; in assay [2] (setting [7]), 3%; in assay [2] (setting [8]) it was 97% (active); in assay [2] (at 50.0 µM) it was 52.5%. Moreover, the growth inhibition in assay [3] (setting [7]) is -11%; in assay [3] (setting [8]), 94% (active); in assay [3] (at 50.0 µM), 50.5%; in assay [4] (setting [7]) it was -16%; in assay [4] (setting [8]), 90% (active); in assay [4] (at 50.0 µM), 60.6%. Further, the growth inhibition in assay [5] (setting [7]) was -7%; in assay [5] (setting [8]), 97% (active); in assay [5] (at 50.0 µM), 49%; in assay [6] (setting [7]), 19%; in assay [6] (setting [8]) it was 96% (active); in assay [6] (at 50.0 µM), 54.5%.

On to `O=C(Cc1ccc(C2=NCCN2)cc1[N+](=O)[O-])c1ccc(C2=NCCN2)cc1`, for which the growth inhibition in assay [1] (setting [7]) was -3%; in assay [1] (setting [8]), 73% (active); in assay [1] (at 50.0 µM), 49.2%; in assay [2] (setting [7]), -7%; in assay [2] (setting [8]) it was 35%; in assay [2] (at 50.0 µM), 89.6% (active). Also, the growth inhibition in assay [3] (setting [7]) is 0%; in assay [3] (setting [8]) it was 55%; in assay [3] (at 50.0 µM), 26.8%; in assay [4] (setting [7]), -5%; in assay [4] (setting [8]) it was 16%; in assay [4] (at 50.0 µM) it was 25%. Besides, the growth inhibition was -8% in assay [5] (setting [7]); 71% (active) in assay [5] (setting [8]); 49.3% in assay [5] (at 50.0 µM); -5% in assay [6] (setting [7]); 68% in assay [6] (setting [8]); 68.7% in assay [6] (at 50.0 µM).

For `Oc1cc2c(cc1C(Nc1ncccn1)c1ccc(F)cc1)OCO2` (stereo not given), the growth inhibition is -1% in assay [1] (setting [7]); 46% in assay [1] (setting [8]); 17.9% in assay [1] (at 50.0 µM); -1% in assay [2] (setting [7]); 40% in assay [2] (setting [8]); 15.7% in assay [2] (at 50.0 µM). The growth inhibition in assay [3] (setting [7]) was 0%; in assay [3] (setting [8]), 77% (active); in assay [3] (at 50.0 µM), 79.7% (active); in assay [4] (setting [7]) it was 4%; in assay [4] (setting [8]), 24%; in assay [4] (at 50.0 µM), -12%. In addition, the growth inhibition was -1% in assay [5] (setting [7]); 64% in assay [5] (setting [8]); 44.1% in assay [5] (at 50.0 µM); 0% in assay [6] (setting [7]); 74% (active) in assay [6] (setting [8]); 43.5% in assay [6] (at 50.0 µM).

`CN1C(=O)c2cccc3cc([N+](=O)[O-])cc(c23)C1=O`: the growth inhibition in assay [1] (setting [7]) is 6%; in assay [1] (setting [8]) it was 80% (active); in assay [1] (at 50.0 µM) it was 82.7% (active); in assay [2] (setting [7]), -16%; in assay [2] (setting [8]), 76% (active); in assay [2] (at 50.0 µM), 29.1%. Also, the growth inhibition in assay [3] (setting [7]) is 6%; in assay [3] (setting [8]) it was 69%; in assay [3] (at 50.0 µM) it was 85.8% (active); in assay [4] (setting [7]), 17%; in assay [4] (setting [8]), 80% (active); in assay [4] (at 50.0 µM), 56.6%. Moreover, the growth inhibition is 3% in assay [5] (setting [7]); 88% (active) in assay [5] (setting [8]); 64% in assay [5] (at 50.0 µM); 15% in assay [6] (setting [7]); 53% in assay [6] (setting [8]); 56.6% in assay [6] (at 50.0 µM).

As to `c1ccc2sc(SSN3CCOCC3)nc2c1`, the growth inhibition in assay [1] (setting [7]) was 78% (active); in assay [1] (setting [8]), 99% (active); in assay [1] (at 50.0 µM), 94.4% (active); in assay [2] (setting [7]) it was 28%; in assay [2] (setting [8]) it was 98% (active); in assay [2] (at 50.0 µM) it was 89.2% (active). For the same compound, the growth inhibition in assay [3] (setting [7]) is 18%; in assay [3] (setting [8]), 99% (active); in assay [3] (at 50.0 µM), 66.8%; in assay [4] (setting [7]) it was 76% (active); in assay [4] (setting [8]) it was 97% (active); in assay [4] (at 50.0 µM) it was 96.3% (active). Further, the growth inhibition in assay [5] (setting [7]) is 64%; in assay [5] (setting [8]), 98% (active); in assay [5] (at 50.0 µM) it was 86.4% (active); in assay [6] (setting [7]), 34%; in assay [6] (setting [8]), 99% (active); in assay [6] (at 50.0 µM), 94% (active).

As to `Brc1ccc2[nH]c3nc4ccc5ccccc5c4nc3c2c1`, the growth inhibition in assay [1] (setting [7]) is 2%; in assay [1] (setting [8]), 1%; in assay [1] (at 50.0 µM), -2.35%; in assay [2] (setting [7]), 3%; in assay [2] (setting [8]), 1%; in assay [2] (at 50.0 µM), 20.8%. In addition, the growth inhibition is 0% in assay [3] (setting [7]); 0% in assay [3] (setting [8]); 7.15% in assay [3] (at 50.0 µM); 6% in assay [4] (setting [7]); -1% in assay [4] (setting [8]); 71% (active) in assay [4] (at 50.0 µM). Further, the growth inhibition was 6% in assay [5] (setting [7]); 0% in assay [5] (setting [8]); 12.4% in assay [5] (at 50.0 µM); 6% in assay [6] (setting [7]); 2% in assay [6] (setting [8]); -3.25% in assay [6] (at 50.0 µM).

As for `COC(=O)c1ccc(NCC2=C(Br)C(=O)C=CC2=O)cc1Cl`, the growth inhibition in assay [1] (setting [7]) is 43%; in assay [1] (setting [8]), 98% (active); in assay [1] (at 50.0 µM) it was 89.4% (active); in assay [2] (setting [7]), 35%; in assay [2] (setting [8]), 98% (active); in assay [2] (at 50.0 µM) it was 77.6% (active). Further, the growth inhibition is 35% in assay [3] (setting [7]); 98% (active) in assay [3] (setting [8]); 92.3% (active) in assay [3] (at 50.0 µM); 43% in assay [4] (setting [7]); 98% (active) in assay [4] (setting [8]); 88.8% (active) in assay [4] (at 50.0 µM). For the same compound, the growth inhibition in assay [5] (setting [7]) is 44%; in assay [5] (setting [8]), 98% (active); in assay [5] (at 50.0 µM) it was 90.8% (active); in assay [6] (setting [7]), 37%; in assay [6] (setting [8]), 97% (active); in assay [6] (at 50.0 µM), 89.7% (active).

Turning to `COc1ccc(C2=NN(c3ccccc3)C[N+](c3ccc(C)cc3)=N2)cc1`, the growth inhibition in assay [1] (setting [7]) was 6%; in assay [1] (setting [8]), 98% (active); in assay [1] (at 50.0 µM), 97.5% (active); in assay [2] (setting [7]), -14%; in assay [2] (setting [8]), 99% (active); in assay [2] (at 50.0 µM), 98.2% (active). Further, the growth inhibition in assay [3] (setting [7]) is -3%; in assay [3] (setting [8]) it was 98% (active); in assay [3] (at 50.0 µM) it was 98.5% (active); in assay [4] (setting [7]), 12%; in assay [4] (setting [8]), 98% (active); in assay [4] (at 50.0 µM), 97.9% (active). For the same compound, the growth inhibition in assay [5] (setting [7]) is -1%; in assay [5] (setting [8]), 99% (active); in assay [5] (at 50.0 µM), 98.2% (active); in assay [6] (setting [7]) it was 13%; in assay [6] (setting [8]), 98% (active); in assay [6] (at 50.0 µM), 97.8% (active).
